Compound activity from PubChem.
ClpP mod = qHTS Assay for Activators of ClpP | ATP-dependent Clp protease proteolytic subunit (Bacillus subtilis (strain 168)), P80244 | purified B. subtilis ClpP, FRET peptide cleavage, 20 min | Potency, µM (doses to about 57.5 µM), inactives show top-dose activity change, negative = active | 340,000 tested, 1.9% active; active = well fitted falling curve with a large enough effect; inconclusive = small, poorly fitted or top-dose-only effect; inactive = no such curve, though single readings can be large or run the other way; also: the source files actives as falling curves though it sought activators and does not explain the sign; nearly all actives have a fitted effect of over 65% in size
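Purified B. subtilis ClpP, 10 microg/mL final in Tris/HCl pH8 with KCl, BSA, glycerol and Tween-20, cleaved an Abz/nitrotyrosine-quenched decapeptide. Fluorescence (ex 320, em 430) was read at 0 and 20 min at room temperature. Delta was normalized to 5.8 microM ADEP and DMSO/no-enzyme controls.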
USP2a block = USP2a (human) protease inhibition; Potency, µM (doses to about 38.3 µM), inactives show at the top dose activity change, negative = inhibition, hits mostly inhibitors; USP2 core, Ub-CHOP2 coupled fluorogenic reporter, 485/531; AID 463254; 330,000 tested, 0.01% active; O75604;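 also: plate controls were DMSO wells for no effect and full inhibition by NEM control for full effect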
Target sequence (O75604 whole entry, looked up): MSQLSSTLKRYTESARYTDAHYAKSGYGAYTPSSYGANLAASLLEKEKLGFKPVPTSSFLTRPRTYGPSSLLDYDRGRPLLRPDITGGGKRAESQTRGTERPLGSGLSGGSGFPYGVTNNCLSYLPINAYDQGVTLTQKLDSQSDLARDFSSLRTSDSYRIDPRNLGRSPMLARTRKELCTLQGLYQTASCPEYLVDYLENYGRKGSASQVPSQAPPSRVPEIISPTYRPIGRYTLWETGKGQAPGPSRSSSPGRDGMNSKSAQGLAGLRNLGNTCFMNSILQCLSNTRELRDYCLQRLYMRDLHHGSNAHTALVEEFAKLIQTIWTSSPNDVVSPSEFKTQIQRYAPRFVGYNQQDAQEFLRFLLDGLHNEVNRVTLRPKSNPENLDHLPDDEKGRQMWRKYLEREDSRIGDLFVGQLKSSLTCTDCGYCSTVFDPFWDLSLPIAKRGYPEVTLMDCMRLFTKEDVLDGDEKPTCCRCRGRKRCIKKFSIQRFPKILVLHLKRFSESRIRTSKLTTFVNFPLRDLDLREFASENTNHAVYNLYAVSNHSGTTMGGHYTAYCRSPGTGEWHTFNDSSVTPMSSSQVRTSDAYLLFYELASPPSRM
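Deubiquitinase activity read as fluorescence (485/531 nm) after Ub-CHOP2 cleavage activates the enterokinase reporter on its substrate; USP2 core 10nM, Ub-CHOP2 and substrate 25nM each, 30min compound preincubation then 60min RT; data normalized to NEM, curves fitted.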
GALK inh = galactokinase (human) inhibition; Potency, µM (titrated, usually from 57.5 µM), inactives show top-dose activity change, negative = inhibition, hits mostly inhibitors; Purified GALK, Kinase-Glo residual ATP luminescence; 270,000 tested, 0.007% active; also: % is scaled to controls: 0 for no effect and ±100 for the full control effect
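5 nM enzyme, 35 uM ATP, 100 uM galactose, 20 mM HEPES pH8.0, 5 mM MgCl2; 1 h RT; residual ATP by Kinase-Glo Plus luminescence, qHTS format.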
Eya2 inh = inhibitors of human Eya2 phosphatase activity; Potency, µM (doses to about 76.9 µM), for the others: top-dose activity, negative = inhibition, hits mostly inhibitors; O00167; 330,000 tested, 0.006% active; AID 488837; recombinant Eya2, OMFP fluorescence dephosphorylation (OMFP is methylfluorescein phosphate); also: % is scaled to controls: 0 for no effect and ±100 for the full control effect
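Eya2 protein (added as 0.2 uM solution) was preincubated with compound for 10 min at ambient temperature in 50 mM HEPES pH 7.5, 50 mM NaCl, 5 uM MgCl2, 0.05% BSA, 1 mM DTT. OMFP (added at 50 uM) then reacted 10 min; fluorescence read at 485/525 nm.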
An asterisk follows results filed as active; ? = inconclusive; / = no result given. The sample as a whole holds a higher share of hits than the screen did. Unless noted, calls follow the shape of the dose curve; as a rule, active = well fitted inhibition curve with a large enough effect; inconclusive = small, poorly fitted or top-dose-only effect, or effect the other way; inactive = flat fitted curve, though single readings scatter. Potency is read from the fitted curve at half-maximal effect.

SMILES	ClpP mod	USP2a block	GALK inh	Eya2 inh
COc1ccc2nc(NC(=O)c3ccc(F)cc3)sc2c1	/	0%	3%	6%
C=CCNC(=O)CCCc1ccccc1	0%	3%	5%	7%
O=S1(=O)CC/C(=N/Nc2ccc(C(F)(F)F)cn2)c2cc(F)ccc21	/	1%	15%	8%
Fc1ccccc1-c1nc(N2CCN(c3cccc(Cl)c3)CC2)c2ccccc2n1	32µM*	/	/	/
COc1ccc(N2CCN(C(=O)c3ccccc3NS(=O)(=O)c3ccccc3)CC2)cc1	28µM*	1%	0%	-8%
O=C(OCC(=O)c1c[nH]c2ccccc12)c1cc2ccccc2cc1O	20µM*	1%	1%	3%
COc1cc(-c2nc3ccc4ccccc4c3c3c2CCC3)cc(OC)c1O	-1%	2%	1%	2%
CCOC(=O)N1CCN(C(=O)COC(=O)c2ccccc2NCCO)CC1	7.9µM*	1%	/	-16%
Cn1c(=O)c2nc(-c3ccccc3)oc2c2ccccc21	11µM*	1%	1%	-8%
Cc1noc(C)c1COC(=O)c1ccc(-c2nc3ccccc3s2)s1	20µM*	-1%	-5%	-18%
COC(=O)c1cc(COc2ccc3ccc(=O)oc3c2)c(C)o1	14µM*	3%	0%	-11%
O=C(Cc1ccccc1)Nc1cccc(N2C(=O)C=CC2=O)c1	14µM*	0%	2%	1%
COc1ccc(N2CCN(C(=O)CCN3C(=S)NC(C)(C)CC3C)CC2)cc1 (stereo not given)	/	4%	1%	-15%
O=C(CCCCCN1C(=O)c2cccc([N+](=O)[O-])c2C1=O)Nc1ccccc1F	0%	1%	0%	0%
C=CCNC(=O)/C(C#N)=C/c1ccc2c(c1)OCCO2	/	1%	1%	5%
CC1(C)C(=O)C2(CCCCC2)C(=O)OC1c1cccn1-c1ccc([N+](=O)[O-])cc1 (stereo not given)	32µM*	6%	-1%	-2%
COc1ccccc1CNC(=O)Cn1c(-c2cccs2)cc2cc(F)ccc21	32µM*	/	/	/
Cc1nn(C(C)(C)C)c(OC(=O)c2ccc3c(c2)OCO3)c1S(=O)(=O)c1ccccc1	?	2%	-2%	-3%
O=C(NC1CCCCC1)c1cc(Cl)ccc1[N+](=O)[O-]	28µM*	-3%	1%	-8%
CCOC(=O)c1cc(CC)sc1NC(=O)c1cc(OCC)c(OCC)c(OCC)c1	-20%	1%	-3%	-5%
COc1ccc(C2Nc3ccccc3C(=O)N2c2ccccc2)cc1CSc1ccccn1 (stereo not given)	32µM*	-2%	0%	9%
Cc1ccc(N2C(=O)N(CC(=O)Nc3ccccc3C(F)(F)F)C(=O)C2C)cc1 (stereo not given)	16µM*	0%	/	-3%
COc1ccc(C2=CC(c3ccc(C)cc3)n3nnnc3N2)cc1 (stereo not given)	25µM*	13%	0%	21%
Cc1ccccc1-c1nc(S(=O)(=O)c2ccc(Br)cc2)c(NCc2cccnc2)o1	-19%	-2%	-4%	6%
CC(=O)NC(C)Cc1cn(Cc2ccccc2)c2ccccc12 (stereo not given)	-18%	3%	0%	-6%
SMILES	ClpP mod	USP2a block	GALK inh	Eya2 inh
CCC(=O)Oc1ccc(C(CC)C(CC)c2ccc(OC(=O)CC)cc2)cc1 (stereo not given)	1%	2%	/	2%
O=C(CS(=O)CC(=O)Nc1ccc(Cl)cc1)NCC1OCCc2ccccc21 (stereo not given)	11µM*	-5%	-1%	-13%
O=C(Nc1ccccc1Cl)NC1(C(=O)NCc2cccnc2)CCCCC1	/	5%	-2%	-3%
C=C(C)Cn1c(CCNC(=O)CC)nc2ccccc21	32µM*	0%	1%	0%
Nc1nc(Cl)cc(NCCc2ccccc2)n1	/	1%	9%	-12%
CCNC(=O)COc1ccc(F)cc1C(=O)c1cnn(-c2ccccc2)c1	/	0%	5%	-11%
COc1nc(-c2ccccc2)ccc1-c1noc(-c2ccccc2)n1	?	-6%	0%	-16%
CCN(CC(=O)NCCc1ccc(F)cc1)Cc1nc2ccccc2c(=O)[nH]1	-1%	-1%	1%	3%
CCOC(=O)c1ccccc1NC(=O)N1CCn2c(C)ccc2C1CC (stereo not given)	?	8%	-3%	-7%
COc1ccc([C@@H]2CC(=O)[C@@H]3CN(S(=O)(=O)c4ccc(C)cc4)[C@H](c4cccc(Cl)c4)C[C@@H]3N2S(=O)(=O)c2ccccc2)cc1	0%	/	/	/
CCOC(=O)C1=C(C)Nc2nc3ccccc3n2C1c1ccccc1 (stereo not given)	35µM*	1%	1%	2%
COc1ccc(NC(=O)c2cc(-c3ccc(C)cc3)on2)cc1OC	?	0%	-3%	?
Cc1ccc(N(CCC#N)C(=O)CSc2nc3ccccc3c(=O)[nH]2)cc1	-2%	0%	/	2%
O=C(CCc1ccccc1)Nc1nnc(-c2ccccn2)o1	22µM*	1%	0%	4%
Cc1c(C(=O)Nc2c(F)cc(F)cc2Br)sc2ncn(CC(=O)N3CCCC3)c(=O)c12	-3%	1%	9%	-3%
CCN(CC)c1ccc(/C=N/NC(=O)c2c[nH]c3ccccc23)cc1	32µM*	0%	2%	1%
CCOC(=O)COc1c(OC)cc(Cl)cc1C1Nc2ccccc2C(=O)N1c1cccc(C)c1 (stereo not given)	28µM*	2%	-3%	6%
C#CCOCCOCCOCCNc1nc(N2CCN(C(=O)CCCCCCCCCCNC(=O)[C@H]([C@@H](C)CC)n3cc(CCCCN=C(N)N)nn3)CC2)nc(N2CCN(C(=O)CCCCCCCCCCNC(=O)[C@H](CCCN=C(N)N)n3cc(C[C@@H](C)CC)nn3)CC2)n1	/	11µM*	/	-24%
O=C(NCc1ccc(F)cc1)c1ccc(S(=O)(=O)Nc2cccc(C(F)(F)F)c2)cc1	14µM*	3%	-3%	-4%
Cn1c(SCC(=O)Nc2ccc3c(c2)OCCO3)nnc1-c1ccccn1	-1%	2%	-5%	11%
CC1OC2(C)OC(=N)C1(C#N)C(C#N)(C#N)C2c1ccccc1 (stereo not given)	25µM*	4%	0%	0%
Cc1cccc(NS(=O)(=O)c2ccc(Oc3ccccc3)cc2)n1	22µM*	2%	1%	-7%
Cc1ccc2cc(C)c(SCC(=O)NCc3ccco3)nc2c1	/	1%	8%	-17%
Cc1ccc(S(=O)(=O)Nc2ccccc2C(=O)Nc2ccc(S(=O)(=O)Nc3nccc(C)n3)cc2)cc1	13µM*	3%	-2%	2%
c1ccc(-c2cc3ccccc3[nH]2)cc1	5%	-5%	/	-8%
Cc1cc(C)cc(NC(=S)N(CCN(C)C)C(C)c2cccnc2)c1 (stereo not given)	/	1%	-3%	-25%
CCCCCC(=O)Nc1c(-c2ccc(OC)cc2)c(=O)c2ccccc2n1C	25µM*	0%	-2%	-20%
COc1ccc(-n2ccnc2SCC(=O)Nc2ccccc2)cc1	-4%	3%	-1%	?
CCc1nc(N2CCN(C(=O)c3ccccc3)CC2)c(C#N)c2c1COC(C)(C)C2	25µM*	-2%	1%	7%
CSc1nc(SCC(=O)NCc2ccco2)c2c3c(sc2n1)COC(C)(C)C3	-18%	-5%	4%	-11%
